Test results reported in PubChem BioAssay (EPA / NIEHS).
Where “and” joins values, the source holds several entries; their conditions need not be identical. Identical values can stand only once. Results filed as inconclusive are left out. Calls of active or inactive are those of the source. How the source made its calls, unless noted: active means hit-call score of the fitted dose curve at least 0.9, where 1 is the maximum; inconclusive means response in the unintended direction; inactive means score below 0.9.

What was measured:
[1] = read-out: Transforming Growth Factor (TGFA), TGFA (gene 7039); assay: LTEA_HepaRG_TGFA: Life Technologies and Expression Analysis (LTEA) Assay for Transforming Growth Factor (TGFA) using HepaRG (AID 2283532; active means hit-call score of the fitted dose curve at least 0.9, where 1 is the maximum; inactive means score below 0.9); conditions: mRNA level, 48 h; actives raise or lower the signal
Procedure, shortened: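 Gene expression of TGFA was quantified by qRT-PCR after human HepaRG cells were treated for 48 h with test chemicals (eight concentrations, highest 100 uM, 0.5% DMSO). Activity in either direction was fitted relative to DMSO.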

[2] = read-out: Transforming Growth Factor (TGFB1), TGFB1 (gene 7040); assay: LTEA_HepaRG_TGFB1: Life Technologies and Expression Analysis (LTEA) Assay for Transforming Growth Factor (TGFB1) Transporter using HepaRG (AID 2283533; active means hit-call score of the fitted dose curve at least 0.9, where 1 is the maximum; inactive means score below 0.9); conditions: mRNA level, 48 h; actives raise or lower the signal
Procedure, shortened: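 HepaRG, 48 h post-plating, switched to serum-free induction medium; chemicals 100 uM top, half-log, 8 pts, 0.5% DMSO, dup; 48 h exposure; RNA → Fluidigm TaqMan qRT-PCR; norm ACTB/GAPDH/POLR2A; bidirectional fit vs DMSO.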

TIMP1, TIMP1 (gene 7076) = assay: LTEA_HepaRG_TIMP1: Life Technologies and Expression Analysis (LTEA) Assay for TIMP1 using HepaRG (AID 2283534; active means hit-call score of the fitted dose curve at least 0.9, where 1 is the maximum; inactive means score below 0.9); conditions: mRNA level, 48 h; actives raise or lower the signal
Procedure, shortened: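 Readout is TIMP1 mRNA level measured by qRT-PCR and normalized to three housekeeping genes. Human HepaRG cells were treated for 48 h in duplicate at eight concentrations up to 100 uM (0.5% DMSO); gain or loss fitted against DMSO.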

[3] = read-out: Tumor necrosis factor receptor 1 (TNFRSF1A), TNFRSF1A (gene 7132); assay: LTEA_HepaRG_TNFRSF1A: Life Technologies and Expression Analysis (LTEA) Assay for Tumor necrosis factor receptor 1 (TNFRSF1A) using HepaRG (AID 2283535; active means hit-call score of the fitted dose curve at least 0.9, where 1 is the maximum; inactive means score below 0.9); conditions: mRNA level, 48 h; actives raise or lower the signal
Procedure, shortened: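 Read-out is TNFRSF1A transcript level by TaqMan qRT-PCR, normalized to three housekeeping genes, scored as gain or loss of signal versus 0.5% DMSO. Human HepaRG cells received test chemicals for 48 h at up to 100 uM (half-log series).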

[4] = read-out: Thyroid Hormone Responsive (THRSP), THRSP (gene 7069); assay: LTEA_HepaRG_THRSP: Life Technologies and Expression Analysis (LTEA) Assay for Thyroid Hormone Responsive (THRSP) using HepaRG (AID 2283536; active means hit-call score of the fitted dose curve at least 0.9, where 1 is the maximum; inactive means score below 0.9); conditions: mRNA level, 48 h; actives raise or lower the signal
Procedure, shortened: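 Cell model: human HepaRG, approx. 100,000 cells/well, 0.5% DMSO vehicle. Exposure lasts 48 h; phenobarbital 1 mM serves as induction positive control. Gene expression is measured by qRT-PCR against three endogenous control genes.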

[5] = read-out: UDP glucuronosyltransferase (UGT1A1), UGT1A1 (gene 54658); assay: LTEA_HepaRG_UGT1A1: Life Technologies and Expression Analysis (LTEA) Assay for UDP glucuronosyltransferase (UGT1A1) using HepaRG (AID 2283538; active means hit-call score of the fitted dose curve at least 0.9, where 1 is the maximum; inactive means score below 0.9); conditions: mRNA level, 48 h; actives raise or lower the signal
Procedure, shortened: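 HepaRG, 48 h chemical exposure (top 100 uM, half-log 8-pt, 0.5% DMSO vehicle), duplicate wells; qRT-PCR (TaqMan, Fluidigm array) for UGT1A1 mRNA, housekeeping-normalized; bidirectional curve fit vs DMSO baseline.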

[6] = read-out: UDP glucuronosyltransferase (UGT1A6), UGT1A6 (gene 54578); assay: LTEA_HepaRG_UGT1A6: Life Technologies and Expression Analysis (LTEA) Assay for UDP glucuronosyltransferase (UGT1A6) using HepaRG (AID 2283539; active means hit-call score of the fitted dose curve at least 0.9, where 1 is the maximum; inactive means score below 0.9); conditions: mRNA level, 48 h; actives raise or lower the signal
Procedure, shortened: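 HepaRG, 48 h post-plating switch to serum-free induction medium; chemical 48 h, 100 uM top, half-log x8, duplicate, 0.5% DMSO. Phenobarbital 1mM induction control. UGT1A6 mRNA by TaqMan qRT-PCR; gain/loss fit vs DMSO.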

[7] = read-out: X-box binding protein 1 (XBP1), XBP1 (gene 7494); assay: LTEA_HepaRG_XBP1: Life Technologies and Expression Analysis (LTEA) Assay for X-box binding protein 1 (XBP1) using HepaRG (AID 2283540; active means hit-call score of the fitted dose curve at least 0.9, where 1 is the maximum; inactive means score below 0.9); conditions: mRNA level, 48 h; actives raise or lower the signal
Procedure, shortened: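 Transcript levels of XBP1, measured by qRT-PCR and normalised to three housekeeping genes, were fitted bidirectionally relative to 0.5% DMSO controls. Human HepaRG cells received eight-point half-log dilutions from 100 uM for 48 h.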

[8] = LTEA_HepaRG_LDH_cytotoxicity: Cytotoxicity Assessment in the Life Technologies and Expression Analysis (LTEA) Assay (AID 2283563);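 on AC50: LDH activity released into spent culture medium as a marker of cell death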
Procedure, shortened: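 Cells were thawed and plated for 48 h. Medium was then replaced with serum-free induction medium. Chemicals (8 half-log points, maximum 100 uM, 0.5% DMSO) were added in duplicate for 48 h, after which spent medium was assayed for LDH.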

[9] = ATG_XTT_Cytotoxicity: Cytotoxicity Assessment in the Attagene TRANS-FACTORIAL HepG2 Assay (AID 2283584);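 on AC50: cells exposed to compound for 24 h before reading; active means loss of viability signal versus DMSO baseline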
Procedure, shortened: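 Cells: human HepG2, transiently transfected with MRTU reporter constructs. Exposure 24 h. Readout: XTT, cell number. Baseline/neg ctrl DMSO; loss-of-signal scored.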

[10] = Tanguay_ZF_120hpf_MORT_legacy: (Legacy) Oregon State University Tanguay Lab 120 Hour Post-fertilization zebrafish Assay for Mortality (AID 2283633)
Procedure, shortened: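 5D WT zebrafish, chorion removed 4 hpf; 1 embryo/well from 6 hpf; static exposure to 120 hpf, 28C, dark, sealed. Final DMSO 0.64%. Readout: binary mortality, brightfield, 24 + 120 hpf; DMSO as negative control.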

[11] = read-out: sulfotransferase 2A1 (SULT2A1), SULT2A1 (gene 6822); assay: LTEA_HepaRG_SULT2A1: Life Technologies and Expression Analysis (LTEA) Assay for sulfotransferase 2A1 (SULT2A1) using HepaRG (AID 2283531; active means hit-call score of the fitted dose curve at least 0.9, where 1 is the maximum; inactive means score below 0.9); conditions: mRNA level, 48 h; actives raise or lower the signal
Procedure, shortened: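 Transcript levels of SULT2A1, quantified by qRT-PCR and normalized to three housekeeping genes, serve as the readout. Human HepaRG cultures receive test chemicals for 48 h at up to 100 uM in half-log steps, with 0.5% DMSO vehicle.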

[12] = TOX21_p53_BLA_p2_viability: Viability Assessment in the Tox21 HCT-116 p53 Agonism Beta-lactamase Assay, Phase 2 (AID 2283591);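 further: compound exposure lasted 16 h at 37 °C; actives lower the ATP signal meaning cytotoxicity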
Procedure, shortened: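 HCT-116 p53-bla cells (4000/well) rested 5 h at 37C, then received compounds in DMSO (217-fold dilution) for 16 h at 37C, 5% CO2. After the CCF4 read, CellTiter-Glo was added; ATP luminescence was read after 30 min at room temperature.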

[13] = target: Cellular tumor antigen p53 (Homo sapiens) (UniProt P04637); assay: TOX21_p53_BLA_p3_ratio: Tox21 HCT-116 p53 Agonism Beta-lactamase Assay, Ratio, Phase 3 (AID 2283596)
Procedure, shortened: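 Cells were seeded at 4000/well, rested 5 h at 37C, then dosed with DMSO compound solutions (217-fold dilution) for 16 h. CCF4-AM substrate was loaded for 2 h at room temperature, and the 460/530 nm emission ratio was fitted for gain of signal versus DMSO.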

[14] = TOX21_p53_BLA_p4_viability: Viability Assessment in the Tox21 HCT-116 p53 Agonism Beta-lactamase Assay, Phase 4 (AID 2283597);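 further: hits lower the luminescence signal meaning cytotoxicity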
Procedure, shortened: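 Readout: ATP luminescence (CellTiter-Glo), measured 30 min after reagent addition at RT. The reagent followed a 2 h CCF4-AM incubation, and the cells had been exposed to compound for 16 h at 37C.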

[15] = target: Cellular tumor antigen p53 (Homo sapiens) (UniProt P04637); assay: TOX21_p53_BLA_p5_ratio: Tox21 HCT-116 p53 Agonism Beta-lactamase Assay, Ratio, Phase 5 (AID 2283599)
Procedure, shortened: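 HCT-116 cells carrying a p53-inducible beta-lactamase reporter were seeded at 4000 cells/well and dosed after 5 h with compound in DMSO (217-fold dilution). After 16 h at 37C, CCF4-AM substrate was added for 2 h, and the 460/530 nm emission ratio was scored as gain-of-signal versus DMSO.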

[16] = TOX21_p53_BLA_p5_viability: Viability Assessment in the Tox21 HCT-116 p53 Agonism Beta-lactamase Assay, Phase 5 (AID 2283600)
Procedure, shortened: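 Workflow: seed 4000 cells per well, wait 5 h, add compounds (DMSO, 217-fold dilution), incubate 16 h, load CCF4-AM 2 h, add CellTiter-Glo, read luminescence after 30 min.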

[17] = target: Cellular tumor antigen p53 (Homo sapiens) (UniProt P04637); assay: TOX21_p53_BLA_p4_ratio: Tox21 HCT-116 p53 Agonism Beta-lactamase Assay, Ratio, Phase 4 (AID 2283601)
Procedure, shortened: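 HCT116 cells carrying an inducible beta-lactamase reporter were plated at 4000 cells/well, rested 5 h, then exposed to compounds in DMSO (217-fold dilution) for 16 h at 37C. CCF4-AM substrate was loaded 2 h at room temperature; 460/530 nm emission ratio scored gain-of-signal versus DMSO.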

[18] = TOX21_p53_BLA_p3_viability: Viability Assessment in the Tox21 HCT-116 p53 Agonism Beta-lactamase Assay, Phase 3 (AID 2283593);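 further: cells exposed to compound for 16 h before reading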
Procedure, shortened: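 HCT-116 cells (4000/well) rested 5 h at 37C, then got DMSO compounds by pin tool (217-fold dilution) for 16 h at 37C, 5% CO2. After the bla read, CellTiter-Glo was added and luminescence read at 30 min, room temperature.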

[19] = target: Cellular tumor antigen p53 (Homo sapiens) (UniProt P04637); assay: TOX21_p53_BLA_p2_ratio: Tox21 HCT-116 p53 Agonism Beta-lactamase Assay, Ratio, Phase 2 (AID 2283592)
Procedure, shortened: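 Plated HCT116 p53-bla cells (4000/well) received compound after 5 h, then 16 h at 37C/5% CO2. CCF4-AM added, 2 h RT. Ratio of 460 to 530 nm emission taken as the p53 reporter signal.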

Measured: AC50

Chain of Cellular tumor antigen p53 (Homo sapiens) (P04637 whole entry, looked up): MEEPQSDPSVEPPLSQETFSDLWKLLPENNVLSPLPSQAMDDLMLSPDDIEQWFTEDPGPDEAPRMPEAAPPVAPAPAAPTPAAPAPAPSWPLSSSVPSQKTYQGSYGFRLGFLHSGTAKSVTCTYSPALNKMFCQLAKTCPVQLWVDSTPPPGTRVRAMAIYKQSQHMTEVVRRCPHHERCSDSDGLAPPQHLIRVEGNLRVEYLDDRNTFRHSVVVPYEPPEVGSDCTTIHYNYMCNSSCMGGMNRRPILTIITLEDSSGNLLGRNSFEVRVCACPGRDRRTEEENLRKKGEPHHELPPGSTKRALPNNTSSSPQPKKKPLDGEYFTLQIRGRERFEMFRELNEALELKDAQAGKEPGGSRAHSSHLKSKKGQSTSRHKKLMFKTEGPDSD

CSC(C)(C)C=NO
inactive: [1] | [2] | TIMP1, TIMP1 (gene 7076) | [3] | [4] | [5] | [6] | [7] | [8] | [9] | [10]

Nc1cc2c3c(c1)C(c1ccccc1)=N[C@@H](NC(=O)c1cccnc1)C(=O)N3CC2
inactive: [11] | [1] | [2] | TIMP1, TIMP1 (gene 7076) | [3] | [4] | [5] | [6] | [7] | [8] | [10]

Nc1ccc2ccccc2c1
active: [4] 9.29 µM | [5] 18.8 µM
not listed: [11] | [18] | [19]
inactive: all other assays above

c1ccc2c(c1)Nc1ccccc1S2
active: [4] 32.5 µM | [5] 50 µM
not listed: [11] | [19]
inactive: all other assays above

O=C(O)C1C(C(=O)O)C2(Cl)C(Cl)=C(Cl)C1(Cl)C2(Cl)Cl (centres undefined)
not listed: [11] | [14] | [18]
inactive: all other assays above

OCC1CO1 (centres undefined)
not listed: [11] | [12] | [19]
inactive: all other assays above

CCOC(=O)c1ccccc1C(=O)OCC
not listed: [9] | [11] | [16]
inactive: all other assays above

CCC(C)(C)c1ccc(O)cc1
not listed: [11] | [19]
inactive: all other assays above

CCCCCCCc1ccc(O)cc1
inactive: [1] | [2] | TIMP1, TIMP1 (gene 7076) | [3] | [4] | [5] | [6] | [7] | [8] | [10]
active: [9] 152 µM and 185 µM and 129 µM

c1ccc(OP(Oc2ccccc2)Oc2ccccc2)cc1
not listed: [11] | [12] | [16] | [17] | [18] | [19]
inactive: all other assays above

O=P(Oc1ccccc1)(Oc1ccccc1)Oc1ccccc1
active: [2] 77.5 µM | TIMP1, TIMP1 (gene 7076) 73.1 µM | [5] 3.1 µM | [8] 72.7 µM
not listed: [11] | [19]
inactive: all other assays above

c1nc[nH]n1
active: [1] 94.8 nM | [2] 12.4 µM
not listed: [10] | [11] | [14] | [18] | [19]
inactive: all other assays above

CCCN(CCC)c1c([N+](=O)[O-])cc(C(C)C)cc1[N+](=O)[O-]
active: TIMP1, TIMP1 (gene 7076) 0.11 µM | [3] 43.2 nM | [5] 1.85 µM | [6] 1.17 µM
not listed: [11] | [15] | [17] | [19]
inactive: all other assays above

CC(C)(C)OOC(C)(C)C
not listed: [11]
inactive: all other assays above

CCOP(=S)(Oc1ccc([N+](=O)[O-])cc1)c1ccccc1 (centres undefined)
active: [4] 50 µM | [5] 12.7 µM
inactive: [1] | [2] | TIMP1, TIMP1 (gene 7076) | [3] | [6] | [7] | [8] | [9] | [10]

Nc1ccc(Cl)cc1
active: [5] 36.5 µM
not listed: [11]
inactive: all other assays above
